Measurements reported in publication doi:10.1101/2024.03.05.583629.

Molecular target: pT7_6His-AlfaTag-ZIF268 (human, UniProt P18146 335-423)
Assay: PADIT-seq
Details: dsDNA, one strand shown

Q: With “CTCGAGGATATCAAGATCTGGCCTCGGCGCGTGGTGGGGAACCTCTAGCTAGCCGACTCACTATAGGGATAATCGCCCTGAGCAAAGACC” as the sequence, how does the binding signal read?
A: 0.205 ± 0.103 log2FC

Q: “CTCGAGGATATCAAGATCTGGCCTCGGCGCGTGGGCAGGAACCTCTAGCTAGCCGACTCACTATAGGGATAATCGCCCTGAGCAAAGACC” was tested. Which binding signal did it give?
A: 2.8 ± 0.0823 log2FC

Q: How did the binding signal turn out when “CTCGAGGATATCAAGATCTGGCCTCGGCGCGCGTGCGGGAACCTCTAGCTAGCCGACTCACTATAGGGATAATCGCCCTGAGCAAAGACC” was run?
A: 0.0362 ± 0.119 log2FC

Q: “CTCGAGGATATCAAGATCTGGCCTCGGCCGCCCACACGGAACCTCTAGCTAGCCGACTCACTATAGGGATAATCGCCCTGAGCAAAGACC” was tested. Which binding signal did it give?
A: 1.63 ± 0.0957 log2FC

Q: How did the binding signal turn out when “CTCGAGGATATCAAGATCTGGCCTCGGCCGCCCACGAGGAACCTCTAGCTAGCCGACTCACTATAGGGATAATCGCCCTGAGCAAAGACC” was run?
A: 0.778 ± 0.094 log2FC

Q: Which binding signal does the source give for “CTCGAGGATATCAAGATCTGGCCTCGGCCGCCCAAACGGAACCTCTAGCTAGCCGACTCACTATAGGGATAATCGCCCTGAGCAAAGACC” here?
A: 0.0706 ± 0.0989 log2FC

Q: How did the binding signal turn out when “CTCGAGGATATCAAGATCTGGCCTCGGCCGCGGTCGCGGAACCTCTAGCTAGCCGACTCACTATAGGGATAATCGCCCTGAGCAAAGACC” was run?
A: 0.00429 ± 0.0911 log2FC

Q: For “CTCGAGGATATCAAGATCTGGCCTCGGCCACCCACGCGGAACCTCTAGCTAGCCGACTCACTATAGGGATAATCGCCCTGAGCAAAGACC”, which binding signal is on record?
A: 2.1 ± 0.135 log2FC

Q: “CTCGAGGATATCAAGATCTGGCCTCGGCGCGTGGGCTGGAACCTCTAGCTAGCCGACTCACTATAGGGATAATCGCCCTGAGCAAAGACC” was tested. Which binding signal did it give?
A: 2.62 ± 0.0973 log2FC

Q: Which binding signal does the source give for “CTCGAGGATATCAAGATCTGGCCTCGGCCGCCCAAAAGGAACCTCTAGCTAGCCGACTCACTATAGGGATAATCGCCCTGAGCAAAGACC” here?
A: 0.0465 ± 0.0996 log2FC
